In PubChem BioAssay AID434973 (Sanford-Burnham Center for Chemical Genomics, 2010):
Screen size: about 330,000 compounds; about 4,900 (1.5%) were called active. The entries come from a sample that favours actives as a whole. A number with no mark means an inactive call.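 Rule for the calls: active = inhibition above about 50% at the single test dose (limit read from the data); inactive = the rest.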

What follows are compounds tested against Sentrin-specific protease 7 (Homo sapiens) (UniProt Q9BQF6) (assay: SENP7 protease inhibitors, primary screen, biochemical, luminescence, uHTS (AID 434973;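 note: plate controls were DMSO with enzyme for no effect and no enzyme buffer wells for full effect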)). Conditions: recombinant SENP7, Z-RLRGG-aminoluciferin luminescence, 40 min; at 5 µM; active compounds read high.

SMILES	inhibition
COc1c(F)c(F)c(-c2csc(N)n2)c(F)c1F	-8.1%
CCn1c(CC(=O)Nc2ccccc2C)nnc1SCC(=O)NC1=NCCS1	-7.93%
C/C(=N\Nc1nncc2ccccc12)c1ccc(Cl)c([N+](=O)[O-])c1	5.32%
O=C(O)c1ccc(N=NN2CCOCC2)cc1	-2.47%
N#Cc1ccc(OCc2nnc(-c3ccc([N+](=O)[O-])cc3)o2)cc1	-0.787%
CCC1C(=O)c2ccccc2N(C)C1=O (stereo not given)	-6.31%
Cc1nn2cc(-c3ccc(Cl)cc3)cnc2c1Br	88.2% (active)
CCOC(=O)N1CCC(NC(=O)c2cnn3ccccc23)CC1	-0.379%
Cc1ccc(C(=O)NCC(=O)O)s1	-11.9%
COc1ccc(Br)cc1C(=O)NC(=S)Nc1cc(-c2nc3ccccc3[nH]2)ccc1C	2.43%
CCN1C(=O)c2cccc3c(S(=O)(=O)Nc4ccccc4O)ccc1c23	11.4%
O=c1c2ccccc2ncn1/N=C/c1ccccc1	88.5% (active)
COc1cccc(-c2nc3cc(C)ccc3o2)c1	99.9% (active)
CN(C)C(=O)Cn1c(=O)n(S(=O)(=O)c2ccccc2)c2ccccc21	2.64%
CCn1cc(C(=O)NCCCN2CCCCCC2)c(=O)c2cc(S(=O)(=O)N3CCc4ccccc4C3)ccc21	7.21%
CSc1nc(C)nc(C2CC2)c1C#N	-2.65%
COc1ccc(/C=C2\SC(=S)N(CCC(=O)Nc3cccc(C(=O)O)c3)C2=O)cc1OC	-3.5%
CC(C)c1ccc(C(=O)OC2CCOC2=O)cc1 (stereo not given)	5.83%
COc1cc(NC(=O)c2cncc(-c3ccc(C#N)cc3)c2)cc(C(=O)Nc2cccc(C(F)(F)F)c2)c1	-7.54%
Cc1ccc(C)c(C(=O)N2CCC(n3nccc3NC(=O)C3CC3)CC2)c1	0.772%
O=C(/C=C/c1ccc2c(c1)OCO2)NCc1cn2cc(Cl)ccc2n1	0.536%
CC(C)(C)NC(=O)NCc1ccco1	-4.67%
O=C(/C=C/c1ccc2c(c1)OCO2)NCc1ccc(F)cc1	-2.53%
COc1ccc(-c2csc(Cc3nc(O)cs3)n2)cc1	23.1%

SMILES	inhibition
Nc1ccc(-c2nnc(-c3ccc(-c4ccccc4)cc3)o2)cc1	70.3% (active)
CC(C)Oc1ccc(C(=O)NCC(=O)Nc2ccc3c(c2)CCC3)cc1	3.44%
CCCc1ccc(OCCNC(=O)c2ccco2)cc1	-0.541%
Cc1ccc(-c2nc3ccccc3[nH]2)cc1N	94.4% (active)
COc1cc(OC)cc(/C(N)=N/O)c1	0.905%
Cc1nnc2n1N=C(c1ccccc1)CS2	-0.787%
Cc1nonc1NC(=O)c1oc2ccccc2c1C	-17.1%
O=C(Nc1cc2ccccc2oc1=O)C1CCCCC1	0.223%
Cc1c(-c2ccccc2)n[nH]c1C(=O)N=Nc1c(O)[nH]c2ccccc12	84.6% (active)
CCC(=O)Nc1ccc(C(=O)NNC(=O)c2ccc(Cl)cc2)cc1	-16.2%
CN(Cc1ccc(F)cc1Cl)S(=O)(=O)c1cccs1	-5.99%
Cc1ccc(-c2cn(S(=O)(=O)c3cccc([N+](=O)[O-])c3)nc2N)cc1	1.39%
O=C(Nc1nnc(Cc2ccccc2)s1)c1cnccn1	3.97%
Cc1ccccc1NC(=O)C(C)OC(=O)CCC(=O)N(CC(C)C)c1c(N)n(CC(C)C)c(=O)[nH]c1=O (stereo not given)	9.72%
O=C(c1cnn(-c2ccc(Cl)cc2)c1)c1ccccc1O	93.1% (active)
O=C(Nc1ccc(NC(=O)c2ccc3c(c2)OCO3)cc1)c1cccc(Cl)c1	1.85%
C=CCOc1ccc(/C=C/C(=O)OCC(=O)NC(C)c2ccc(F)cc2)cc1 (stereo not given)	-12.8%
CCC(=O)c1ccc(OCC(O)Cn2nc(C)c(C(C)=O)c2C)cc1 (stereo not given)	0.247%
COc1cccc(NCCC(=O)c2cccc([N+](=O)[O-])c2)c1	13.1%
O=C(O)/C=C/C(=O)NNc1ccc([N+](=O)[O-])cc1	81.7% (active)
COc1cccc(/C=C/c2ccc3ccccc3n2)c1OC(C)=O	-1.58%
CC(C)(C)n1nc2c(c1NC(=O)c1cc3ccccc3o1)CSC2	6.18%
COc1cc(/C=C(\C#N)c2nc3c(s2)CC(C)CC3)ccc1O (stereo not given)	2.43%
O=C(c1ccc(CSc2ccccc2)cc1)N1CCCCCC1	72.6% (active)

SMILES	inhibition
O=C1c2ccccc2C(=O)N1CCC#Cc1ccc2cc(C3(O)CCCCC3)oc(=O)c2c1	2.91%
CCSc1nc2c(c(=O)[nH]1)C(c1cccnc1)C(C(=O)OC(C)C)=C(C)N2 (stereo not given)	11%
Cc1c(Cl)c([N+](=O)[O-])nn1CCCC(=O)NC(C)c1ccccc1 (stereo not given)	-0.959%
O=C(CC(NCCN1CCOCC1)C(=O)O)Nc1cccc(Cl)c1 (stereo not given)	2.14%
O=C(COC(=O)c1ccc(F)cc1)Nc1ccc2c(c1)OCO2	-9.15%
CCN(CC)S(=O)(=O)c1ccc(N(C)Cc2ccc(C(F)(F)F)cc2)nc1	-1.06%
Cc1cccc(-n2c(C)cc(/C=N\NC(=O)c3cccs3)c2C)c1	-3.16%
CCc1ccc(NC(=O)CN2C(=O)COc3ccc(S(=O)(=O)N4CCCC4)cc32)cc1	2.36%
CCOc1ccc(S(=O)(=O)Nc2ccncc2)c(C)c1C	-7.98%
COc1cc2ccccc2cc1C(=O)Nc1nc(C)c(C(C)=O)s1	-4.32%
O=[N+]([O-])c1ccc2c(c1)Nc1nc3ccccc3nc1N2	-3.53%
O=C(/C=C/c1ccc2c(c1)OCCO2)c1ccc(O)cc1	68.4% (active)
O=C(Nc1ccccc1)Nc1nc2ccccc2s1	66% (active)
O=[N+]([O-])c1ccc(N/N=C2/CCCCC2c2ccccn2)c([N+](=O)[O-])c1 (stereo not given)	-1.83%
Cc1ccc2[nH]cc(CCNC(=O)C3CCCCC3)c2c1	5.37%
O=C(c1cnn2ccccc12)N1CCc2ccccc21	52.8% (active)
O=C(Nc1ccc(Cl)cc1)Nc1ccc(C(=O)N2CCOCC2)cc1	11.1%
CSc1ccccc1-c1nnc(-c2ccc(Cl)cc2)o1	28.1%
O=C(Nc1ccc(Cl)cc1)c1ccsn1	51% (active)
O=C1Nc2cc(C(=O)N3CCN(c4ccc(F)cc4)CC3)ccc2NC1CSCc1cccc(F)c1 (stereo not given)	8.91%
COc1ccc(CCNC(=O)C(=O)NCC2CCNCC2)cc1OC	2.84%
Cc1cc(C(=O)N/N=C\C(Br)=C\c2ccccc2)c(C)o1	21.1%
COc1ccc(OC)c(CNC(=O)c2cc(=O)[nH]c3ccc(S(=O)(=O)N4CCCC4)cc23)c1	0.442%
COc1ccc(C2/C(=C(/O)c3ccc(OC(C)C)cc3)C(=O)C(=O)N2CCCN2CCOCC2)cc1 (stereo not given)	-3.1%

SMILES	inhibition
O=C(COC(=O)/C=C/c1cccc(Cl)c1)NCc1cccs1	15%
CCCc1cc(=O)oc2c(C)c(OCC(=O)N3CCC(C(=O)O)CC3)ccc12	-6.34%
C=C(Cl)COC(=O)C1C2C=CC(C2)C1C(=O)O (stereo not given)	-1.65%
FC(F)(F)c1ccnc(Oc2ccc(C3=NCCS3)cc2)c1	67.2% (active)
O=C(Nc1ccccc1)c1ccc(NC(=O)c2cccs2)cc1	67.8% (active)
Cc1ccc(/C=N/NC(=O)c2sccc2OCc2ccc(F)cc2)cc1	-13.6%
CCCS(=O)(=O)N1CCC(C(=O)NCCCN(C)Cc2ccccc2)CC1	-8.04%
CCc1ccc(OCC(O)CN2CCN(CCO)CC2)cc1 (stereo not given)	7.06%
COc1ccc(CNC(=O)COC(=O)c2c(C)nn(-c3ccccc3)c2C)cc1OC	4.03%
CC(=O)c1sc(NC(=O)CCN2C(=O)C3CC=CCC3C2=O)nc1-c1ccccc1 (stereo not given)	0.528%
O=C1/C(=C/c2cccs2)SC(=S)N1C1CCS(=O)(=O)C1 (stereo not given)	0.763%
Cc1ccc(Nc2nc(-c3ccc(O)cc3O)cs2)nc1	-5.69%
CN(CC(=O)Nc1ccc(Cl)cc1)CC(=O)Nc1cccc2ccccc12	-3.2%
COc1ccc(C2C(C(C)=O)=C(O)C(=O)N2CCc2c[nH]c3ccccc23)cc1 (stereo not given)	0.562%
COCCN1CCn2c(nc3cc(NS(C)(=O)=O)ccc32)C1	3.45%
Cc1ccc(S(=O)(=O)N2CCN(c3ncnc4ccccc34)CC2)cc1	0.743%
CN(c1ccc2nc3ccccc3c(=O)n2n1)C1CCCCC1	93.7% (active)
Cc1ccc(-n2nc3ccc(NC(=O)/C=C/c4ccco4)cc3n2)cc1C	-3.4%
Cc1ccnc(NC(=O)CNC(=O)c2ccccc2)c1	-1.59%
Cc1csc(SCC(=O)Nc2sccc2C#N)n1	94% (active)
Cc1ccn(C(CC(=O)c2ccc(Br)cc2)C(=O)O)n1 (stereo not given)	4.97%
CCCCC(CC)C(=O)Nc1ccc(Cl)cn1 (stereo not given)	-1.33%
Cc1ccc(-c2nc(-c3ccncc3)no2)c(C)c1	42.5%
